Source: PubChem BioAssay
Calls of active or inactive are those of the source.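 The calls were made as follows: active = compounds whose cell count with miR-34 switched on is under 0.7 times the count with it off; inactive = the rest.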

assay: viability loss with induced miR-34 in A549 – imaging, A549 dox-inducible miR-34, nuclei and caspase counts, primary screen (AID 1347080); settings: A549 miR-34 inducible, Hoechst nuclei count, 48 h; hits give low values; cell number ratio, induced over uninduced; also: test concentration not given here

**Q.** With `CCCCCCCC/C=C\CCCCCC(=O)OC` as the molecule, how does the fold change read?
**A.** Its fold change is 0.895 (inactive).

**Q.** For `O=C(O)CCCCCC[C@@H]1C(=O)NC(=O)N1CCC(O)C1CCCCC1` (some centres undefined), which fold change is on record?
**A.** The fold change was 1.01 (inactive).

**Q.** Which fold change does the source give for `CCCCC/C=C\C/C=C\C/C=C\C/C=C\CCCC(=O)OCc1ccsc1` here?
**A.** Its fold change is 0.989 (inactive).

**Q.** With `CCCCC/C=C\C/C=C\CCCCCCCC(=O)OC[C@H](O)CO` as the molecule, how does the fold change read?
**A.** Its fold change is 0.698 (active).

**Q.** With `CC/C=C\C/C=C\C/C=C\C/C=C\CCCCC(=O)OCC` as the molecule, how does the fold change read?
**A.** Its fold change is 1.03 (inactive).

**Q.** Which fold change does the source give for `CCC(C)[C@H]1O[C@]2(C=C[C@@H]1C)C[C@@H]1C[C@@H](C/C=C(\C)[C@@H](OC3C[C@H](OC)C(O[C@H]4C[C@H](OC)[C@@H](NC(C)=O)[C@H](C)O4)[C@H](C)O3)[C@@H](C)/C=C/C=C3\CO[C@@H]4[C@H](O)C(C)=C[C@@H](C(=O)O1)[C@]34O)O2` (some centres undefined) here?
**A.** The fold change was 1.03 (inactive).

**Q.** For `CCCC[C@H](C)C[C@H](O)/C=C/[C@H]1[C@H](O)CC(=O)[C@@H]1CCCC/C=C/C(=O)O`, which fold change is on record?
**A.** The fold change was 0.92 (inactive).

**Q.** Which fold change does the source give for `O=C(O)CCCCCC[C@H]1C(=O)C[C@@H](O)[C@@H]1/C=C/[C@@H](O)Cc1ccccc1` here?
**A.** The fold change was 1.03 (inactive).

**Q.** Which fold change does the source give for `O=P(O)(O)O[C@H]1[C@@H](O)[C@H](O)[C@@H](OP(=O)(O)O)[C@H](OP(=O)(O)O)[C@H]1O` here?
**A.** The fold change was 0.877 (inactive).

**Q.** Which fold change does the source give for `CCCCC[C@H](O)/C=C/[C@H]1CC[C@@H](O)[C@@H]1C/C=C\CCCC(=O)O` here?
**A.** Its fold change is 0.973 (inactive).

**Q.** For `O=C(/C=C/c1cccc(C(=O)NO)c1)NO`, which fold change is on record?
**A.** The fold change was 0.962 (inactive).

**Q.** With `CCCCCC(=O)/C=C/[C@@H]1[C@H](C/C=C\CCCC(=O)O)[C@H](O)C[C@H]1O` as the molecule, how does the fold change read?
**A.** The fold change was 0.99 (inactive).

**Q.** With `CCCCNC(=O)NS(=O)(=O)c1ccc(CO)cc1` as the molecule, how does the fold change read?
**A.** Its fold change is 1.05 (inactive).

**Q.** With `CC(C)CCCC(C)NC(C)C` (centres undefined) as the molecule, how does the fold change read?
**A.** The fold change was 0.993 (inactive).

**Q.** Which fold change does the source give for `O=C(Cc1ccccc1Nc1c(Cl)cccc1Cl)Oc1ccc(-c2cc(=S)ss2)cc1` here?
**A.** The fold change was 0.933 (inactive).

**Q.** Which fold change does the source give for `CC/C=C\C/C=C\C/C=C\C/C=C\CCCCC(=O)O` here?
**A.** Its fold change is 0.875 (inactive).

**Q.** With `COc1ccc(/C=C/C(=O)Nc2c(O)cccc2C(=O)O)cc1OC` as the molecule, how does the fold change read?
**A.** The fold change was 0.585 (active).

**Q.** Which fold change does the source give for `CCCCC[C@H](O)/C=C/[C@@H]1[C@H]2CC(CCCCC(=O)O)O[C@H]2C[C@H]1O` (some centres undefined) here?
**A.** Its fold change is 0.937 (inactive).

**Q.** Which fold change does the source give for `CC(=O)c1ncc([C@@H](O)[C@H](O)[C@H](O)CO)[nH]1` here?
**A.** The fold change was 0.931 (inactive).

**Q.** Which fold change does the source give for `OCCC/C=C/c1ccccc1` here?
**A.** The fold change was 0.953 (inactive).

**Q.** With `[O-]/[N+](=N/O[C@@H]1O[C@H](CO)[C@H](O)[C@H](O)[C@H]1O)N1CCCC1` as the molecule, how does the fold change read?
**A.** Its fold change is 0.904 (inactive).

**Q.** Which fold change does the source give for `OC[C@H]1NC[C@H](O)[C@@H](O)[C@@H]1O` here?
**A.** The fold change was 0.965 (inactive).

**Q.** For `CN(C)CCCCCCOc1ccc(-n2ccnc2)cc1`, which fold change is on record?
**A.** Its fold change is 1.01 (inactive).

**Q.** With `CC/C=C/C[C@H](O)/C=C/[C@H]1[C@H](O)CC(=O)[C@@H]1C/C=C\CCCC(=O)O` as the molecule, how does the fold change read?
**A.** The fold change was 0.915 (inactive).

**Q.** With `CCCCC[C@H](O)/C=C/[C@H]1OC(O)C[C@H](O)[C@@H]1CCCCCCC(=O)O` (some centres undefined) as the molecule, how does the fold change read?
**A.** The fold change was 1.03 (inactive).

**Q.** With `CCCCC[C@H](O)/C=C/[C@@H]1c2cc(CCCCC(=O)O)n(-c3ccccc3)c2C[C@H]1O` as the molecule, how does the fold change read?
**A.** Its fold change is 0.958 (inactive).

**Q.** Which fold change does the source give for `CCCOCCCCCCCCCC(=O)O` here?
**A.** The fold change was 1.02 (inactive).

**Q.** Which fold change does the source give for `C#CCOc1ccccc1CCCCCC(=O)NS(C)(=O)=O` here?
**A.** Its fold change is 0.952 (inactive).

**Q.** With `FC(F)(F)c1ccc(/C=C/c2cc(Cl)cc(Cl)c2)cc1` as the molecule, how does the fold change read?
**A.** Its fold change is 1.01 (inactive).

**Q.** With `O=C(O)CCC/C=C\C[C@H]1[C@@H](/C=C/[C@@H](O)CCc2ccccc2)[C@H](O)C[C@H]1O` as the molecule, how does the fold change read?
**A.** The fold change was 0.969 (inactive).

**Q.** For `NC1=NC(=O)/C(=C/c2ccc(O)cc2)S1`, which fold change is on record?
**A.** The fold change was 1.06 (inactive).

**Q.** Which fold change does the source give for `CCCCC/C=C\C/C=C\C/C=C\CCCCCCC(=O)OCC` here?
**A.** Its fold change is 1.05 (inactive).

**Q.** For `CCCCC/C=C\C/C=C\C/C=C\C/C=C\CCCC(=O)S[C@H](COCCCCCCCCCCCCCCCC)COP(=O)([O-])OCC[N+](C)(C)C`, which fold change is on record?
**A.** Its fold change is 1.09 (inactive).

**Q.** For `CCCCCNC1=C(c2cn(C)c3ccccc23)C(=O)N(C)C1=O`, which fold change is on record?
**A.** Its fold change is 0.981 (inactive).

**Q.** For `CCCCCCCC/C=C\CCCCCCCC(=O)NCCS(=O)(=O)O`, which fold change is on record?
**A.** The fold change was 0.992 (inactive).

**Q.** With `C[Se]CC[C@H](N)C(=O)O` as the molecule, how does the fold change read?
**A.** The fold change was 0.969 (inactive).

**Q.** Which fold change does the source give for `C=C1O[C@@](CO)(n2cnc3c(N)ncnc32)[C@H](O)[C@@H]1O` here?
**A.** Its fold change is 0.941 (inactive).

**Q.** Which fold change does the source give for `CCCCCCCCCCCCCCCCCC(=O)N[C@H]1CCOC1=O` here?
**A.** Its fold change is 1.11 (inactive).

**Q.** Which fold change does the source give for `CCCCCCCCCCCCCC(=O)OCC` here?
**A.** Its fold change is 1.01 (inactive).
